Laboratory results: publication PMC5700166
Numbering of substitutions follows the chain as printed.

Assays:
Test in all cases: protein-binding microarray (PBM); PBM: ~300 nM protein, 6 mM HEPES pH 7.8, 80 mM KCl, 0.5 mM EDTA, 0.5 mM EGTA, 6% glycerol, 35 ng/ul poly-dIdC, 1% milk, 1 h, room temperature; Ap Aiptasia and Nv Nematostella (sea anemones) / Co Capsaspora / Aq Amphimedon (sponge) / Dm Drosophila / Hu human; RHD is the Rel homology domain; high values mean tight binding
Settings in all cases: dsDNA, one strand shown
GST-Ap-NF-kB RHD = biological target: T1, GST-Ap-NF-kB RHD (Exaiptasia pallida (Aiptasia), UniProt A0A913YAJ5 2-422)
T1 sequence: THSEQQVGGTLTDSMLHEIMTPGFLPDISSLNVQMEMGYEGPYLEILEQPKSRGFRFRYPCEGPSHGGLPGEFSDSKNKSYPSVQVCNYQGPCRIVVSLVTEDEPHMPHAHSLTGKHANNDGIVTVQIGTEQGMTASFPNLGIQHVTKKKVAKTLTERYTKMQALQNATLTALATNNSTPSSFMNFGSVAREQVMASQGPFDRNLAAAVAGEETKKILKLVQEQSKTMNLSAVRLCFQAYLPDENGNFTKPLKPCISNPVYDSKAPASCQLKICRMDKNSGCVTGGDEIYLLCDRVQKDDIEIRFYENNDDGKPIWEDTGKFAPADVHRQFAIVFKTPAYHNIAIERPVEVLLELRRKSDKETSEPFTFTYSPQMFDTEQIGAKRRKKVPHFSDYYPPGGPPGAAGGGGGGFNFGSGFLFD

[1] = biological target: T2, GST-Nv-NF-kB (Cys allele) (Nematostella vectensis, UniProt E5G601 2-411)
T2 sequence: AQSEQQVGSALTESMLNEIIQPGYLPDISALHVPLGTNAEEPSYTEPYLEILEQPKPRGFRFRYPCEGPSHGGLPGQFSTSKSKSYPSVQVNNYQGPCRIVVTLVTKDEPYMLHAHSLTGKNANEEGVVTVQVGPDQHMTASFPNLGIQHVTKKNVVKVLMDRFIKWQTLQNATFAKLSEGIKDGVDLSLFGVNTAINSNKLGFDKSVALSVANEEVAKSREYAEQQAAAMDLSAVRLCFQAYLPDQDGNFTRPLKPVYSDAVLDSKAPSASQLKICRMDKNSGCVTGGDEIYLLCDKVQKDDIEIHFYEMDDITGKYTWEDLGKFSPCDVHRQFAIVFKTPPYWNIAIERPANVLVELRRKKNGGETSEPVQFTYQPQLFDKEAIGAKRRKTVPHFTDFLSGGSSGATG

[2] = biological target: T3, GST-Nv-NF-kB (Ser allele) (Nematostella vectensis, UniProt A7UNT2 2-411)
T3 sequence: T2 sequence with Q21R, C66S, S207N, E215Q, V217A, E225K, A268E, D399E

GST-Co-NF-kB = biological target: T4, GST-Co-NF-kB (Capsaspora owczarzaki, UniProt F1ARL5 200-546)
T4 sequence: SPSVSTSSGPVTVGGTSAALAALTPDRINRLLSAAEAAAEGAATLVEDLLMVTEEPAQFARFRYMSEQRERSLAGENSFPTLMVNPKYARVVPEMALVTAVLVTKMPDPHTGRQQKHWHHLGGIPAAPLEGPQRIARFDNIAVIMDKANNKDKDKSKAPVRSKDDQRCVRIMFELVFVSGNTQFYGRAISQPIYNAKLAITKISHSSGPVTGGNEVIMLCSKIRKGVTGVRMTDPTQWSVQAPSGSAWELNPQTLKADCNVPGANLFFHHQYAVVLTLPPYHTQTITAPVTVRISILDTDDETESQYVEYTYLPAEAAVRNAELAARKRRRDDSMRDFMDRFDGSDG

GST-Dm-Relish = biological target: T5, GST-Dm-Relish (Drosophila melanogaster, UniProt Q94527 99-473)
T5 sequence: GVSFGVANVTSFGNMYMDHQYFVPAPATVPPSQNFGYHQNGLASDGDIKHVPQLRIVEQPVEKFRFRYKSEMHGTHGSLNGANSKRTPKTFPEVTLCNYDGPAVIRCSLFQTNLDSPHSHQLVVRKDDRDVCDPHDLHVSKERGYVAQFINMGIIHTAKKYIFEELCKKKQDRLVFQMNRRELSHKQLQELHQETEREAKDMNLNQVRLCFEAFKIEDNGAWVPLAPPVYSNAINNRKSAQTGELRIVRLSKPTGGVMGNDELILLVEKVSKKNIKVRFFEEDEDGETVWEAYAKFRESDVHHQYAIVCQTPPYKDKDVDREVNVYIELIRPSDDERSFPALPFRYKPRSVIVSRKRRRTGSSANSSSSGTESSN

GST-Aq-NF-kB = biological target: T6, GST-Aq-NF-kB (Amphimedon queenslandica, UniProt A9Y5G7 2-389)
T6 sequence: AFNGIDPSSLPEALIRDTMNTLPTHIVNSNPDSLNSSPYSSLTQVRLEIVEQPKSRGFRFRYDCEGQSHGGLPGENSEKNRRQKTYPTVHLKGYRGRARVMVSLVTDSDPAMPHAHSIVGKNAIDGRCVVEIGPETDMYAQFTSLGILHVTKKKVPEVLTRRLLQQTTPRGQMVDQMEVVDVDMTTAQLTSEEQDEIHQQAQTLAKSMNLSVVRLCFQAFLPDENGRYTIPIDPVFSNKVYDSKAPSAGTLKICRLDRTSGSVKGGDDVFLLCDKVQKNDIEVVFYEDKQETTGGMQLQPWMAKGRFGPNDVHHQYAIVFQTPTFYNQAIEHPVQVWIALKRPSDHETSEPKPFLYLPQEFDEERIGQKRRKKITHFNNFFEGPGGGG

GST-Hu-p50 = GST-Hu-p50 (Homo sapiens, UniProt P19838 7-356)
Chain of GST-Hu-p50 (P19838 7-356): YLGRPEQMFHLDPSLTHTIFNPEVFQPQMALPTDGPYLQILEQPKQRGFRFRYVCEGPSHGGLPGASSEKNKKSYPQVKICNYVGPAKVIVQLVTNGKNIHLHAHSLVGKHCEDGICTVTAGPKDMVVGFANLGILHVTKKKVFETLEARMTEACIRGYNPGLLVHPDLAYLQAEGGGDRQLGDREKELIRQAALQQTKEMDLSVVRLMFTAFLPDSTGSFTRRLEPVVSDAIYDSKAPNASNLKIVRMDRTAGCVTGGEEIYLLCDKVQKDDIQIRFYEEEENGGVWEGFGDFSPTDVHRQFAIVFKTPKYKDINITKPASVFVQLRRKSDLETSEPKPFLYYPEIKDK

Sequence	binding signal (GST-Ap-NF-kB RHD) [z-score]	binding signal [1] [z-score]	binding signal [2] [z-score]	binding signal (GST-Co-NF-kB) [z-score]	binding signal (GST-Dm-Relish) [z-score]	binding signal (GST-Aq-NF-kB) [z-score]	binding signal (GST-Hu-p50) [z-score]
CCGATTAACATCAATAATTACCCTGATGTTAATCGGGTCTTGATTCGCTTGACGCTGCTG	2.91	4.26	4.81	3.12	3.09	3.72	3.55
CCGATTAACATCAGGGGGGTGCATGATGTTAATCGGGTCTTGATTCGCTTGACGCTGCTG	4.21	2.54	3.71	3.47	4.16	3.59	3.86
CCGATTAACATCAGGGGAATAACTGATGTTAATCGGGTCTTGATTCGCTTGACGCTGCTG	6.5	8.18	7.95	7.09	9.39	6.98	5.61
CCGATTAACATCAAAAGAGTCCCTGATGTTAATCGGGTCTTGATTCGCTTGACGCTGCTG	5.39	5.99	5.71	1.5	5.32	5.91	4.6
CCGATTAACATCAAGGATTCCCCTGATGTTAATCGGGTCTTGATTCGCTTGACGCTGCTG	9.7	10.5	10	6.56	9.55	7.75	6.89
CCGATTAACATCAAATACCCCCTTGATGTTAATCGGGTCTTGATTCGCTTGACGCTGCTG	8.01	6.1	6.79	4.41	6.19	6.04	5.85
CCGATTAACATCATAATCCCCCATGATGTTAATCGGGTCTTGATTCGCTTGACGCTGCTG	7.75	6.81	7.45	6.17	5.67	5.96	6.67
CCGATTAACATCAGGGGAGGTTATGATGTTAATCGGGTCTTGATTCGCTTGACGCTGCTG	4.62	3.22	4.77	4.52	1.82	3.84	3.74
CCGATTAACATCAAGGGAAGTCCTGATGTTAATCGGGTCTTGATTCGCTTGACGCTGCTG	3.99	4.16	2.7	1.08	7.26	5.77	2.73
CCGATTAACATCAACAAATCCCCTGATGTTAATCGGGTCTTGATTCGCTTGACGCTGCTG	7.43	7.95	10.9	4.14	6.61	5.53	7.22
CCGATTAACATCAAAATCCCCCGTGATGTTAATCGGGTCTTGATTCGCTTGACGCTGCTG	9.02	9.33	10.1	8.56	9.89	7.76	8.02
CCGATTAACATCACCCCTTCCCCTGATGTTAATCGGGTCTTGATTCGCTTGACGCTGCTG	4.7	3.88	4.86	5.6	2.5	3.85	3.3
CCGATTAACATCAGGAAGCCCCCTGATGTTAATCGGGTCTTGATTCGCTTGACGCTGCTG	6.62	5.72	3.93	1.49	7.8	7.03	5.74
CCGATTAACATCACCGTGGGAAATGATGTTAATCGGGTCTTGATTCGCTTGACGCTGCTG	1.9	2.4	2.68	3.18	1.32	1.95	2.29
CCGATTAACATCAGATACTCCCCTGATGTTAATCGGGTCTTGATTCGCTTGACGCTGCTG	5.47	4.28	4.21	4.31	1.86	4.46	3.57
CCGATTAACATCACCCTTCCCCCTGATGTTAATCGGGTCTTGATTCGCTTGACGCTGCTG	4.54	4.49	5.26	5.61	2.99	4.32	4.43
CCGATTAACATCAAAGTTTCCCATGATGTTAATCGGGTCTTGATTCGCTTGACGCTGCTG	2.54	4.29	3.82	4.66	2.05	4.32	3.28
CCGATTAACATCAGAAAAGTCCCTGATGTTAATCGGGTCTTGATTCGCTTGACGCTGCTG	7.92	10.1	9.94	1.28	8.36	8.15	6.91
CCGATTAACATCAGAATCTCCCCTGATGTTAATCGGGTCTTGATTCGCTTGACGCTGCTG	7.81	6.42	6.73	6.25	3.02	5.81	5.32
CCGATTAACATCAGGGGGACACCTGATGTTAATCGGGTCTTGATTCGCTTGACGCTGCTG	5.64	4.46	4.25	5.26	4.25	5.46	4.49
CCGATTAACATCAGGGCGCCCCCTGATGTTAATCGGGTCTTGATTCGCTTGACGCTGCTG	6.07	4.59	3.38	1.95	5.55	7.98	4.97
CCGATTAACATCAGATAATCCCCTGATGTTAATCGGGTCTTGATTCGCTTGACGCTGCTG	8.1	8.93	9.43	4.09	6.59	7.45	6.48
CCGATTAACATCACGGGGAAATCTGATGTTAATCGGGTCTTGATTCGCTTGACGCTGCTG	7.76	8.56	10.6	10.1	6.19	6.37	6.25
CCGATTAACATCAGGGGAATATATGATGTTAATCGGGTCTTGATTCGCTTGACGCTGCTG	7.96	9.67	9	7.8	5.02	7.45	6.01
